TDP1 cell CPT: DT40-hTDP1 cell growth loss with CPT | chicken DT40 Tdp1-/-;hTDP1 cells + 20 nM CPT, ATP luminescence, 48 h | AID 686979 | hit rate 12% among 420,000 | Potency, µM (top dose mostly 46.2 µM), hits mostly inhibitors; also: nearly all actives have a fitted effect of over 55% in size
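Chicken DT40 Tdp1-/- cells stably complemented with human TDP1 were seeded at 400 cells/well in medium containing 20 nM camptothecin, exposed to pin-transferred compounds, and grown at 37 °C for at least 48 hr. Viability was read as ATP luminescence.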
DT40 TDP1 no CPT: qHTS for Inhibitors of human tyrosyl-DNA phosphodiesterase 1 (TDP1): qHTS in cells in absence of CPT | DT40 Tdp1-/- hTDP1 cells, no CPT, ATP luminescence, 48 h | hit rate 15% among 420,000 | AID 686978, 2013 | Potency, µM (titrated, usually from 46.2 µM), actives largely listed as inhibitors; also: nearly all actives have a fitted effect of over 55% in size
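Chicken DT40 Tdp1-/- cells stably complemented with human TDP1 were seeded at 400 cells/well with DMSO in place of 20 nM camptothecin. After compound pinning, cells grew at least 48 hr at 37 °C; viability read by CellTiter-Glo luminescence.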
Giardia killer: kills Giardia lamblia; Giardia lamblia trophozoite viability; activity change, % at 7.66 µM, hits read low; hit rate 0.15% among 340,000; AID 540267; in the data active = activity change below about -80%; inconclusive = between about -30% and that limit;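 also: parasites exposed to compound for two days anaerobically before the ATP read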
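Killing of trophozoites was scored by loss of ATP luminescence after a 48 hrs anaerobic exposure to compounds at 37 deg C, using 100 cells per well.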
IL1B secr inh: inflammasome signaling inhibition, IL-1 beta readout | THP-1 LPS/ATP IL-1B secretion, AlphaLISA, 16 h; stronger effect = lower value | AID 743279 | hit rate 4.7% among 360,000 | activity change, % at 57.5 µM; in the data active = activity change below about -50%; inconclusive = mostly about -30% to -49%
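THP-1 cells pretreated 1 hr with compounds (up to 57.5 uM final), then stimulated with LPS (250 ng/mL final) plus ATP (1.25 mM final); secreted IL-1B measured by AlphaLISA after 16 hr, decreased signal indicating inhibition.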
TDP1 block: blocks human tyrosyl-DNA phosphodiesterase 1. hit rate 0.28% among 350,000. Potency, µM (highest dose often 130 µM), hits mostly inhibitors. recombinant TDP1, AlphaScreen DNA substrate cleavage. Q9NUW8; also: nearly all actives have a fitted effect of over 40% in size
Target sequence (Q9NUW8 whole entry, looked up): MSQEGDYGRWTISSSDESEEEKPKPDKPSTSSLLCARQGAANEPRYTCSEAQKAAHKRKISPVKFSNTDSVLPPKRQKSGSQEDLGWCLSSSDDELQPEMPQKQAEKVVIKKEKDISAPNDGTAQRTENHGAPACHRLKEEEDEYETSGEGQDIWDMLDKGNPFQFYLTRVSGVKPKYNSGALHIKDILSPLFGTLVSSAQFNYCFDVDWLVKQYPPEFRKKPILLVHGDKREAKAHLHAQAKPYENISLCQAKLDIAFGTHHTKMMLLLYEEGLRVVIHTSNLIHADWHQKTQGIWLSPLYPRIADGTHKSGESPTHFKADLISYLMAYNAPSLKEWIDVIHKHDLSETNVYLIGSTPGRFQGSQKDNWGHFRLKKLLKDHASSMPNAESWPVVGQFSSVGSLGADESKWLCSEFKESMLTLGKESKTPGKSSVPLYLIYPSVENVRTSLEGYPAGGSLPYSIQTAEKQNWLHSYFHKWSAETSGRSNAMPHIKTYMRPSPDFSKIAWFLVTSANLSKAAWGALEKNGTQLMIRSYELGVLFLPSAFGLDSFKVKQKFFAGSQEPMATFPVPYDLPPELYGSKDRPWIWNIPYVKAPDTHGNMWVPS
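E. coli-derived human Tdp1, 1 nM final. Cpd preinc 15 min RT; substrate 15 nM final, 5 min RT; AS bead mix 10 ug/ml final, 10 min RT. Signal loss = tyrosine-FITC cleavage. No-enzyme wells = max signal.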
ELG1 DNA repair: inhibitors of ELG1-dependent DNA repair in HEK293T cells; HEK293T ELG1-luciferase reporter, luminescence, 16 h; DNA damage induced by 5-fluorouridine; Potency, µM (titrated, usually from 46.1 µM), actives largely listed as inhibitors; hit rate 2.3% among 330,000; AID 504467; also: nearly all actives have a fitted effect of over 55% in size
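Overnight (16 hr) co-exposure of 2,000 cells/well to 5-fluorouridine and compound at 37 °C preceded detection. Luciferase was quantified via ONE-Glo luminescence; loss of signal denotes inhibition.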
Hits are given with their value; – = inactive; ? = inconclusive; · = not tested or not shown; [ ] = another dose, or the depositor's remark. Rows were chosen to be rich in hits. Some 19% of all compounds tested hit in one or more screens of this group. Unless noted, calls follow the shape of the dose curve; as a rule, active = well fitted curve in the direction sought with a large enough effect; inconclusive = small, poorly fitted or top-dose-only effect, or another doubt; inactive = no such curve, though single readings can be large; an effect the other way counts as inactive or inconclusive.

SMILES	TDP1 cell CPT	DT40 TDP1 no CPT	Giardia killer	IL1B secr inh	TDP1 block	ELG1 DNA repair
O=C(O)COc1ccccc1/C=N/NC(=O)c1cc(-c2ccc(Cl)cc2)nc2ccccc12	–	6.5µM	–	–	·	–
Cc1ccc(NC(=O)Cn2cc(S(=O)(=O)N3CCN(c4ccccc4F)CC3)c3ccccc3c2=O)cc1F	–	–	·	·	–	·
O=C(Nc1cccc(Cl)c1Cl)c1csc([C@H]2C[C@H](O)[C@@H](CO)O2)n1	15µM	?	·	–	·	·
COC(=O)[C@]12CCCCC=C1N(Cc1ccc3c(c1)OCO3)C(=O)[C@H](CC(=O)N1CCC(c3ccccc3)CC1)C2	?	18.4µM	·	–	·	·
Cc1cccc(NC(=S)NC(C)C(c2ccccc2)N2CCN(C)CC2)c1C (stereo not given)	?	26µM	–	-50	–	?
COc1ccc(-c2csc(NC(=O)Nc3ccccc3)n2)cc1	–	–	–	–	·	–
CC(C)c1nn2c(=O)cc(COC(=O)c3ccccc3NC(=O)c3cccc(Cl)c3)nc2s1	16.4µM	18.4µM	·	·	–	·
C#CCn1c(=NC(=O)CSC(C)=O)sc2cc(F)ccc21	10.3µM	20.6µM	–	–	·	–
CCCCCCCCCCOC(=O)c1csc2nnsc12	–	–	–	–	–	–
CC(=O)c1c(C)oc2ccc(N(C(=O)Oc3ccccc3)S(=O)(=O)c3ccccc3)cc12	?	10.3µM	·	·	–[12.3 µM]	·
CCCn1c(C)cc(C(=O)COc2ccc(C)nc2[N+](=O)[O-])c1C	?	?	?	–	–	?
Cc1cc2cc(CNC(=S)Nc3ccc(OC(F)(F)F)cc3)ccc2n1C	?	?	–	–	–	–
C/C=C\C1=CCCC1Nc1ncnc2ccc(-c3c(C)noc3C)cc12 (stereo not given)	·	·	·	·	–	·
COCCCn1cc(CN2CC(N3CCN(CCN(C)C)CC3)CS2(=O)=O)nn1 (stereo not given)	–	–	·	–	·	·
CC1(C(=O)NS(=O)(=O)c2cccc(C#N)c2)CCN1C(=O)CCc1ccccc1 (stereo not given)	–	–	·	–	·	·
CCN(CC)C(=O)[C@H]1C[C@H](CC(=O)NCCCN(C)C)C(=O)N2CCc3c([nH]c4ccc(Cl)cc34)[C@]12C	18.4µM	?	–	-51.5	–	?
Oc1ccc(-c2csc(Nc3ccccn3)n2)cc1O	5.2µM	2.6µM	–	?	–	?
COc1ccc2c(c1)CC(C(=O)NCCCN1CCN(c3cccc(Cl)c3)CC1)CO2 (stereo not given)	18.4µM	18.4µM	·	·	–	·
Cc1ccccc1-c1ncnn1-c1sc2c(c1C#N)CCCCC2	–	–	·	·	–[12.3 µM]	·
O=C1[C@H]2[C@H]3[C@H](O)[C@H](O)C/C(=N/OCc4ccccc4)[C@@H]3CC[C@@H]2C(=O)N1C[C@@H]1CCCO1	·	·	·	·	–[21 µM]	·
O=C(CN(c1ccc(F)cc1)S(=O)(=O)c1ccccc1)NCc1ccco1	–	?	–	–	–	–
COc1cccc(C(=O)c2c[nH]c(C(=O)NCc3cccs3)c2)c1	–	–	–	-62	–	–
Cc1ccc(S(=O)(=O)CCC(=O)N2CCN(c3ccccc3F)CC2)cc1	–	–	–	–	–	–
CC(=O)Oc1ccc(C(=O)Nc2cccc(C(=O)NC(C)(C)C)c2)cc1	–	–	–	–	–	–
Cn1c(Oc2ccc(F)cc2)c(C=O)c2ccccc21	?	?	–	-92	–	?
SMILES	TDP1 cell CPT	DT40 TDP1 no CPT	Giardia killer	IL1B secr inh	TDP1 block	ELG1 DNA repair
CCOC(=O)c1ccc(NC(=O)CC2C(=O)OCCN2CC)cc1 (stereo not given)	21µM	21µM	–	–	–	–
COc1cccc2c1OCC(C(=O)O)C2 (stereo not given)	–	–	–	–	–	–
COc1ccc(CNS(=O)(=O)c2c(C(=O)N3CCCCC3)c(C)n(C)c2C)cc1	–	–	–	–	–	–
CCOc1ccccc1NC(=O)C1CCN(C(=O)C2CC(=O)N(c3ccc(C)cc3)C2)CC1 (stereo not given)	–	–	–	–	–	–
O=C(NCc1ccccc1)C1c2ccccc2OCC(=O)N1Cc1ccc2c(c1)OCO2 (stereo not given)	?	?	·	–	·	·
COc1ccc([C@@H]2Sc3cc(OC)ccc3N(CCN(C(C)C)C(C)C)C(=O)[C@H]2OC(C)=O)cc1	21µM	?	–	–	–	–
CC(=O)N1CCc2c(sc(NC(=O)CSc3ccccc3)c2-c2nc3ccccc3s2)C1	13µM	10µM	–	·	–	·
CCOC(=O)c1cnc2cc(C)nn2c1-c1ccccc1	–	?	–	–	–	–
Cc1ccc2oc(-c3ccccc3)cc(=O)c2c1	–	–	·	·	–	·
Cc1ccc(NC(=O)Cn2cc(S(=O)(=O)N3CCCC3)c(S(=O)(=O)N3CCCC3)c2)c(C)c1	–	–	·	·	–	·
Cc1ccccc1OCC(=O)Nc1nnc(S(=O)(=O)N(C)c2ccccc2)s1	–	–	·	·	–	·
COc1ccc(CCN(C(=O)C(F)(F)F)C(C(=O)NC2CCCC2)c2cccs2)cc1OC (stereo not given)	7.31µM	1.78µM	–	–	–	–
CC(C)COc1ccc(CNC(=S)N/N=C/c2ccc([N+](=O)[O-])cc2)cc1	–	–	–	–	–	?
COc1ccc(NC(=O)Cc2ccc(-c3ccccc3)cc2)cn1	13µM	11.6µM	–	–	–	?
CC(C)(C)NC(=O)CN1C(=O)NC(c2ccccc2)(c2ccccc2)C1=O	–	–	–	–	–	–
COc1ccc(C(=O)c2sc3nc4c(c(C(F)(F)F)c3c2N)CN(C(C)=O)CC4)cc1OC	18µM	16µM	·	·	–	·
O=C(CSc1nc(-c2ccccc2)cs1)Nc1ccccc1[N+](=O)[O-]	–	–	–	–	–	–
COc1ccc(NC(=O)c2cc3ccccc3o2)cc1	–	–	–	–	–	?
CN(CC(=O)Nc1ccc(Cl)c(C(F)(F)F)c1)C(=O)c1ccc(OCC2CCCO2)cc1 (stereo not given)	18µM	16µM	–	–	–	–
COc1ccc(-c2noc(CSc3nc4ccccc4[nH]3)n2)cc1OC	23.1µM	18.4µM	·	·	–	·
